Assay [1] is described as follows: Quantitative High-Throughput drug screen in 47 multiple myeloma cell lines against the NCATS MIPE library collection: PE2_PLB cell viability assay (AID 1919869). Further: nearly all actives have a fitted effect of over 35% in size. Further: potency means the concentration at half of the fitted maximal effect. Particulars: PE2_PLB myeloma cells viability, ATP luminescence, 48 h; series mostly up to 45.8 µM. The method, boiled down: (§1)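 qHTS format: cells plated (500/well), pin-dosed with MIPE 4.0 compounds, kept 48 h at 37 °C. Readout was CellTiter-Glo luminescence, median RLU.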

The nature of assay [2]: Quantitative High-Throughput drug screen in 47 multiple myeloma cell lines against the NCATS MIPE library collection: RPMI8226_ATCC cell viability assay (AID 1919871). Further: nearly all actives have a fitted effect of over 30% in size. Further: potency means the concentration at half of the fitted maximal effect. The conditions noted are these: RPMI8226 myeloma viability, CellTiter-Glo ATP luminescence, 48 h; series mostly up to 45.8 µM. The method in brief: as §1
A general note: ATP-based viability assays read luminescence as a measure of living cells.

Assay [3] in a line: Quantitative High-Throughput drug screen in 47 multiple myeloma cell lines against the NCATS MIPE library collection: OPM2_DSMZ cell viability assay (AID 1919872). Further: nearly all actives have a fitted effect of over 30% in size. Further: potency means the concentration at half of the fitted maximal effect. The conditions noted are these: OPM2 myeloma viability, CellTiter-Glo ATP luminescence, 48 h; series mostly up to 45.8 µM. The method in brief: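 Approved and investigational drugs from MIPE 4.0 were added by pin tool to 500 cells per well. After 48 hours at 37C, ATP-based CellTiter-Glo luminescence indicated remaining viability.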

A short description of assay [4]: Quantitative High-Throughput drug screen in 47 multiple myeloma cell lines against the NCATS MIPE library collection: KMS11_JCRBsus cell viability assay (AID 1919873). Further: nearly all actives have a fitted effect of over 50% in size. Further: potency means the concentration at half of the fitted maximal effect. Particulars: KMS11 myeloma viability, CellTiter-Glo ATP luminescence, 48 h; series mostly up to 45.8 µM. The method, boiled down: as §1
A short description of assay [5]: Quantitative High-Throughput drug screen in 47 multiple myeloma cell lines against the NCATS MIPE library collection: PCM6_Riken cell viability assay (AID 1919870). Further: nearly all actives have a fitted effect of over 30% in size. Further: potency means the concentration at half of the fitted maximal effect. Particulars: CellTiter-Glo ATP, 48 h; series mostly up to 45.8 µM. The method in brief:
as §1

Assay [6] can be described thus: Quantitative High-Throughput drug screen in 47 multiple myeloma cell lines against the NCATS MIPE library collection: KMS28BM_JCRB cell viability assay (AID 1919874). Further: nearly all actives have a fitted effect of over 35% in size. Particulars: CellTiter-Glo ATP, 48 h; series mostly up to 45.8 µM. The method, boiled down:
as §1

The source of these data is PubChem BioAssay (NCATS).

Structures are written as SMILES. Results filed as inconclusive are left out. Calls of active or inactive are those of the source. The call rests on the fitted dose curve; in most records, active means well fitted cell-killing curve with a large enough effect; inconclusive means small, poorly fitted or top-dose-only effect, or effect the other way; inactive means no such curve, though single readings can be large or run the other way.

Regarding `CC1=C[C@@H]2[C@@H]([C@@H](O)C[C@@]3(C)[C@H]2C[C@@H](C)[C@]3(O)C(=O)CO)[C@@]2(C)Cc3cnn(-c4ccccc4)c3C=C12`, the Potency in assay [1] is 23.5 µM (active); in assay [2] it was 0.0264 µM (active); in assay [3] it was 20.9 µM (active); in assay [4], 0.0059 µM (active).
For `CC1C(=O)OC2C(O)C34C5CC(C(C)(C)C)C36C(OC(=O)C6O)OC4(C(=O)O5)C12O` (stereo not drawn) the same measures were “inactive”, “inactive”, “inactive” and “inactive”.
On to `CN[C@H]1[C@@H](O[C@@H]2[C@H](O[C@@H]3[C@@H](O)[C@@H](O)[C@@H](N=C(N)N)[C@@H](O)[C@@H]3N=C(N)N)O[C@H](C)[C@@]2(O)C=O)O[C@@H](CO)[C@@H](O)[C@H]1O`, for which the Potency entry in assay [1], in assay [5], in assay [2], in assay [3] and in assay [4] was “inactive” throughout.
Consider `Cc1ccc(C2=Nc3ccc(Cl)cc3OC2)cc1`, for which the Potency entry in assay [1], in assay [3] and in assay [6] was “inactive” throughout. Also, the Potency in assay [5] is 7.43 µM (active); in assay [2] it was 1.87 µM (active).
Consider `CC1CCN(c2cc(N3CCN(C)CC3)ccc2NC(=O)c2cc(C#N)c[nH]2)CC1`, for which the Potency result in assay [1], in assay [4] and in assay [6] was “inactive” each time. The Potency in assay [5] is 7.43 µM (active); in assay [2], 18.7 µM (active).
Turning to `NCC1CCC(C(=O)O)CC1` (stereo not drawn), the Potency result in assay [1], in assay [5], in assay [2], in assay [3] and in assay [4] was “inactive” throughout.
Turning to `C[C@@H]1[C@H](C)CC[C@]2(C(=O)O)CC[C@]3(C)C(=CC[C@@H]4[C@@]5(C)CC[C@H](O)C(C)(C)[C@H]5CC[C@]43C)[C@@H]12`, the Potency result in assay [1] and in assay [4] was “inactive” throughout. Further, the results for the Potency in assay [5], in assay [2] and in assay [3] were 12.1 µM (active), 27 µM (active) and 42.9 µM (active), respectively.
In the case of `Cc1c(C(=O)Nc2ccc(N3C[C@@H](C)O[C@@H](C)C3)nc2)cccc1-c1ccc(OC(F)(F)F)cc1`, the Potency entry in assay [1], in assay [5] and in assay [4] was “inactive” in each case. Also, the Potency was 16.6 µM (active) in assay [2] and 23.5 µM (active) in assay [3].
